“And” between values parts separate entries of the source, which are not always exact repeats. Equal values may be shown once. Records with an inconclusive call do not appear. A call without a number means that no potency is given here. A number with no mark means an inactive call. The source made the active and inactive calls. Calls come from the whole dose curve; as a rule, active = well fitted cell-killing curve with a large enough effect in the repeat runs; inconclusive = weak or mixed curves, or effect the other way; inactive = flat fitted curve, though single readings scatter.
Experiment: qHTS assay to identify small molecule agonists of the constitutive androstane receptor (CAR) signaling pathway - cell viability counter screen (AID 1224836); note: nearly all actives have a fitted effect of over 45% in size
Conditions: HepG2-CYP2B6-hCAR viability, CellTiter-Fluor, 23 h, PK11195 added to every well; series mostly up to 92.4 µM
Source text: U.S. Tox21 Program National Center for Advancing Translational Sciences [NCATS] NIH Chemical Genomics Center [NCGC] U.S. Environmental Protection Agency [EPA] National Institutes of Environmental Health Sciences [NIEHS] National Toxicology Program [NTP] U.S. Food and Drug Administration [FDA] Tox21 Assay Overview: The constitutive androstane receptor (CAR) is a nuclear receptor which regulates multiple drug metabolizing enzymes (DMEs) and transporters. Activating CAR will generally increase the transcription and subsequent translation of CYP2B6 and CYP3A4. These two DMEs represent about 50% of the drug metabolizing potential in the body. […] Recently, there have also been studies performed indicating CARs role in energy metabolism and cancer therapy. Therefore, inducing CARs activity could have a potential effect on diabetes and cancer. Identifying environmental toxins and compounds which modulate CAR, through the use of the Tox21 10K compound collection, will be an important step in determining the toxicity and potential therapeutic effects these factors will have on the human body. To differentiate true CAR agonists from cytotoxic substances, the assay is multiplexed with a cell viability assay.
Tox21 Assay Protocol Summary: A double-stable (hCAR and CYP2B6-2.2kb) transfected cell line, derived from human hepatoma (HepG2) cells, was utilized for the duration of the quantitative high-throughput screens. The HepG2-CYP2B6-hCAR cells were dispensed at 2500 cells/4 uL/well in 1536-well white solid bottom plates using a Multidrop Combi. After the assay plates were incubated at 37 C/5% CO2 for 4 hrs, 23 nL of compounds at 15 concentrations (from 5-48 columns) or positive control (from 1 to 4 columns) were transferred to the assay plates using a Pintool station. One uL of PK11195 (final concentration = 0.75 uM) was added, using a Flying Reagent Dispenser, inside each well. After a 23 hr incubation period at 37 C/5% CO2, 1 uL of CellTiter-Fluor reagent was added into each well of the assay plates using a Flying Reagent Dispenser. The fluorescence intensity in the plates was then measured using a ViewLux plate reader.
Potency is the fitted concentration of half-maximal effect.

**Q.** Which Potency does the source give for `C[CH2][Hg][N]1C(=O)C2C(C1=O)C1(Cl)C(Cl)=C(Cl)C2(Cl)C1(Cl)Cl` (stereo not given) here?
**A.** 14.6 µM (active)

**Q.** For `C=CC(=O)N(C)C`, which Potency is on record?
**A.** inactive

**Q.** Which Potency does the source give for `CCCN(CCC)CCc1c[nH]c2ccccc12` here?
**A.** inactive

**Q.** For `Clc1ccc(-c2ccccc2)cc1`, which Potency is on record?
**A.** inactive

**Q.** With `Brc1c(Br)c(Br)c(Oc2c(Br)c(Br)c(Br)c(Br)c2Br)c(Br)c1Br` as the molecule, how does the viability change, negative = cytotoxic read?
**A.** -2.08% [at 19 µM]

**Q.** With `ClC(Cl)=C(Cl)Cl` as the molecule, how does the Potency read?
**A.** inactive

**Q.** Which Potency does the source give for `Oc1ccc(C(c2ccc(O)cc2)(C(F)(F)F)C(F)(F)F)cc1` here?
**A.** inactive

**Q.** For `O=[N+]([O-])c1ccc2ccc3cccc4ccc1c2c34`, which Potency is on record?
**A.** inactive

**Q.** For `FC(Cl)(Cl)Cl`, which Potency is on record?
**A.** inactive

**Q.** Which Potency does the source give for `Clc1ccc(COC(Cn2ccnc2)c2ccc(Cl)cc2Cl)cc1` (stereo not given) here?
**A.** 45.3 µM (active) and 54.3 µM (active)

**Q.** Which Potency does the source give for `N#CNC#N` here?
**A.** inactive

**Q.** For `N#CSCSC#N`, which Potency is on record?
**A.** 44.2 µM (active) and 48.1 µM (active)

**Q.** With `CCCCCCCCCCCCCCC(Br)C(=O)O` (stereo not given) as the molecule, how does the Potency read?
**A.** inactive

**Q.** For `CCCCCCCCCCCCCCCC[n+]1ccccc1`, which Potency is on record?
**A.** 25.5 µM (active) and 15.4 µM (active) and 13.5 µM (active)

**Q.** For `C=CC(=O)OCC(COC(=O)C=C)(COC(=O)C=C)COC(=O)C=C`, which Potency is on record?
**A.** 15.4 µM (active)

**Q.** With `c1ccc2c(c1)OCC(C1=NCCN1)O2` (stereo not given) as the molecule, how does the Potency read?
**A.** 23.7 µM (active)

**Q.** With `C[C@@H]1O[C@@H](O[C@H]2C[C@@H](O)[C@]3(CO)[C@H]4[C@H](O)C[C@]5(C)[C@@H](C6=CC(=O)OC6)CC[C@]5(O)[C@@H]4CC[C@]3(O)C2)[C@H](O)[C@H](O)[C@H]1O` as the molecule, how does the Potency read?
**A.** 231 nM (active) and 266 nM (active)

**Q.** For `CCOC(=O)C1(c2ccccc2)CCN(CCC(C#N)(c2ccccc2)c2ccccc2)CC1`, which Potency is on record?
**A.** inactive

**Q.** For `N#Cc1ccccc1N`, which Potency is on record?
**A.** inactive

**Q.** For `C1CCC2CCCCC2C1` (stereo not given), which Potency is on record?
**A.** inactive

**Q.** Which Potency does the source give for `CCC(C)c1cc([N+](=O)[O-])cc([N+](=O)[O-])c1OC(=O)C=C(C)C` (stereo not given) here?
**A.** 61.1 µM (active)

**Q.** Which Potency does the source give for `Cc1c(Cl)c(=O)oc2cc(OP(=O)(OCCCl)OCCCl)ccc12` here?
**A.** inactive

**Q.** With `[Cl][Sn]([c]1ccccc1)([c]1ccccc1)[c]1ccccc1` as the molecule, how does the Potency read?
**A.** 3.66 µM (active)

**Q.** With `CC(C)CC(C)N` (stereo not given) as the molecule, how does the Potency read?
**A.** inactive

**Q.** For `CCc1ccccc1C`, which Potency is on record?
**A.** inactive

**Q.** Which Potency does the source give for `CC(=O)O[C@H]1CC[C@@]2(C)C(=CC[C@@H]3[C@@H]2CC[C@]2(C)C(=O)CC[C@@H]32)C1` here?
**A.** inactive

**Q.** Which Potency does the source give for `N#Cc1ccccc1Cl` here?
**A.** inactive

**Q.** With `CC(=O)C(Cl)(Cl)Cl` as the molecule, how does the Potency read?
**A.** 16.6 µM (active)

**Q.** Which Potency does the source give for `COC(=O)N(C(=O)N1COC2(C(=O)OC)Cc3cc(Cl)ccc3C2=N1)c1ccc(OC(F)(F)F)cc1` (stereo not given) here?
**A.** inactive

**Q.** For `S=C=Nc1cccc2ccccc12`, which Potency is on record?
**A.** 67.9 µM (active)

**Q.** With `BrC(Br)C(Br)(Br)Br` as the molecule, how does the Potency read?
**A.** inactive

**Q.** Which Potency does the source give for `BrCC(Br)c1ccccc1` (stereo not given) here?
**A.** inactive

**Q.** For `NC(=O)CCl`, which Potency is on record?
**A.** inactive

**Q.** With `O=C(Nc1ccc2[nH]ccc2c1)c1cc2cc(F)ccc2n1Cc1cccc(F)c1` as the molecule, how does the Potency read?
**A.** inactive

**Q.** For `ClC1=C(Cl)[C@]2(Cl)[C@@H]3[C@@H](Cl)[C@@H](Cl)C[C@@H]3[C@@]1(Cl)C2(Cl)Cl`, which Potency is on record?
**A.** inactive

**Q.** For `CC(C)(C)C(O)C(Oc1ccc(-c2ccccc2)cc1)n1cncn1` (stereo not given), which Potency is on record?
**A.** inactive

**Q.** For `CC(C)(O)c1cnn2c(-c3ccc(F)c(-c4c(F)cccc4C#N)c3)cnc2n1`, which Potency is on record?
**A.** inactive

**Q.** Which Potency does the source give for `O=C/C(Cl)=C(/Cl)C(=O)O` here?
**A.** inactive

**Q.** Which Potency does the source give for `CC(C)C(=O)Cl` here?
**A.** inactive

**Q.** With `CN(C)CCc1c[nH]c2cccc(O)c12` as the molecule, how does the Potency read?
**A.** inactive

Reference: PubChem BioAssay (Tox21)
